In the library only some 2.8% were active in any assay of this set; here they are far more common.
WRN helicase inh – qHTS for Inhibitors of WRN Helicase; Bifunctional 3'-5' exonuclease/ATP-dependent helicase WRN (Homo sapiens), Q14191; WRN helicase unwinding, fluorescent forked duplex, kinetic; Potency, µM (titrated, usually from 114 µM), for the others: at the highest dose activity change, negative = inhibition, most hits filed as inhibitors; hit rate 0.46% among 360,000; AID 651768, 2012; also: potency is read from the fitted curve at half-maximal effect; % is scaled to controls: 0 for no effect and ±100 for the full control effect; nearly all actives have a fitted effect of over 55% in size
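Enzyme (20 nM final) and test compound sit together 15 min at room temperature before substrate addition. Substrate is a single-forked duplex oligonucleotide (100 nM) labelled with fluorophore and quencher, with 2 mM ATP; helicase unwinding raises red fluorescence, read kinetically.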
Pol kappa inh – qHTS for Inhibitors of Polymerase Kappa; DNA polymerase kappa (Homo sapiens), Q9UBT6; purified Pol kappa, fluorescent DNA synthesis assay, 10 min; Potency, µM (series often up to 107 µM), without a hit: at the highest dose activity, negative = inhibition, most hits filed as inhibitors; hit rate 0.53% among 400,000; also: potency is read from the fitted curve at half-maximal effect; % is scaled to controls: 0 for no effect and ±100 for the full control effect
Target sequence (Q9UBT6 whole entry, looked up): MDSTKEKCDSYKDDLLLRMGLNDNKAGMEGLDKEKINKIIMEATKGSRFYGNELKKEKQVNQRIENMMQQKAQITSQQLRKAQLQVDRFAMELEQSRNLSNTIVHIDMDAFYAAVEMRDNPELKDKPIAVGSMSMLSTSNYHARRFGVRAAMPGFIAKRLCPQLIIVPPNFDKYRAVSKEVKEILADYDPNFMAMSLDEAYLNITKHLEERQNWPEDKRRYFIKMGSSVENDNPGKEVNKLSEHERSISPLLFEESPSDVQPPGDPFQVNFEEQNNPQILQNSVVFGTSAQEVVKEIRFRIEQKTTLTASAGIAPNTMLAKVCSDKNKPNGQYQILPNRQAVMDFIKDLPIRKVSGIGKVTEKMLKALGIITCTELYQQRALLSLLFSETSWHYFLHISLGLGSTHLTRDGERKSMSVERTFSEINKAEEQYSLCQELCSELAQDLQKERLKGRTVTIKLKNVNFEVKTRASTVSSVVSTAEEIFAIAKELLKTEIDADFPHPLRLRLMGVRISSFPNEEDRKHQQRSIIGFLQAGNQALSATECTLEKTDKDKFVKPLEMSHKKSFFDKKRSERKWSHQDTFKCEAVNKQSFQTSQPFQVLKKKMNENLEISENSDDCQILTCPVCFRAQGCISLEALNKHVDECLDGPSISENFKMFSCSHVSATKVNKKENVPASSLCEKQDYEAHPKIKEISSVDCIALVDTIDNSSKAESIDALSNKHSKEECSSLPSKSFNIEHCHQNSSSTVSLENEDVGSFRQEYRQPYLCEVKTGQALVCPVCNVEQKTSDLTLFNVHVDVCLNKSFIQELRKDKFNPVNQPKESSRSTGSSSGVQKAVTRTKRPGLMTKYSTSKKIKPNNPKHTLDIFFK
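10 nM Pol kappa was preincubated with compounds for 15 min at room temperature. Reaction started with 50 nM (final) substrate. Fluorescence read kinetically at 0 and 10 min.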
Pol eta inh – qHTS for Inhibitors of Polymerase Eta | AID 588591, 2011 | hit rate 1.2% among 390,000 | DNA polymerase eta (Homo sapiens), Q9Y253 | Potency, µM (doses to about 114 µM), for inactives: at the highest dose activity change, negative = inhibition, most hits filed as inhibitors | recombinant Pol eta, fluorescent DNA replication assay; also: potency is read from the fitted curve at half-maximal effect; % is scaled to controls: 0 for no effect and ±100 for the full control effect
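Fluorescent replication assay: 50 nM final substrate added after a 15 min room-temperature compound preincubation with 10 nM enzyme. Signal taken at 0 min and again at 10 min.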
PI5P4K alpha inh – qHTS for Inhibitors of phosphatidylinositol 5-phosphate 4-kinase (PI5P4K); hit rate 1.2% among 330,000; Phosphatidylinositol 5-phosphate 4-kinase type-2 alpha (Homo sapiens), P48426; max response, %; PI5P4Kalpha enzyme, ADP-Glo luminescence, 60 min; stronger effect = lower value; active = max response of -50% or lower; inconclusive = between -30% and -50%; inactive = -30% or higher; also: value at the top dose of about 77 µM; % is scaled to controls: 0 for no effect and ±100 for the full control effect
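Single end-point luminescence (ADP-Glo) quantified ADP from PI5P4Kalpha turnover; ATP 5 microM final, 1 h at RT, 0.1% CHAPS and 0.28 mM EGTA in HEPES pH 7.4.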
Pol iota inh – qHTS for Inhibitors of Polymerase Iota; Potency, µM (highest dose often 115 µM), for the others: at the top dose activity, negative = inhibition, most hits filed as inhibitors; hit rate 1% among 390,000; DNA polymerase iota (Homo sapiens), Q9UNA4; Pol iota fluorescent replication assay, 10 min; also: potency is read from the fitted curve at half-maximal effect
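Pol iota at 10 nM preincubated 15 min with compounds at room temperature; reaction started with fluorescent substrate, 50 nM final. Fluorescence read kinetically at 0 and 10 min; buffer-only wells as negative control.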
POLB inh – qHTS Assay for Inhibitors of DNA Polymerase Beta; AID 485314, 2010; hit rate 1.3% among 340,000; Pol beta primer extension/strand displacement, fluorescence kinetic; P06746; Potency, µM (doses to about 114 µM), for inactives: at the highest dose activity change, negative = inhibition, most hits filed as inhibitors; also: potency is read from the fitted curve at half-maximal effect; % is scaled to controls: 0 for no effect and ±100 for the full control effect
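Preincubation: enzyme (10 nM) with compound, 15 min, RT. Reaction: substrate added to 50 nM final. Reads: 0 and 10 min. Analysis: normalized, Hill fit.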
Active calls of the source: *; ? = inconclusive; · = no result shown; [ ] = dose if it differs, or a comment. Unless noted, calls follow the shape of the dose curve; as a rule, active = well fitted curve in the direction sought with a large enough effect; inconclusive = small, poorly fitted or top-dose-only effect, or another doubt; inactive = no such curve, though single readings can be large; an effect the other way counts as inactive or inconclusive.

SMILES	WRN helicase inh	Pol kappa inh	Pol eta inh	PI5P4K alpha inh	Pol iota inh	POLB inh
CCOC(=O)C1(C)CCCN(C(=O)c2cccc(C(F)(F)F)c2)C1 (centres undefined)	4%	·	·	2	·	·
O=[N+]([O-])c1ccc(-c2ccc(/C=N/c3c(-c4ccco4)nc4ccccn34)o2)cc1	-7%	-8%	-16%	·	-18%	4%
Cc1ccccc1-n1nc2c(c1NC(=O)c1c(-c3ccccc3Cl)noc1C)CSC2	-13%	-15%	10%	·	79µM*	25%
CN(C)C(=O)c1ccc(-c2ccc3ncnc(N4CCNCC4)c3c2)cc1	·	3%[60.1 µM]	·	·	·	·
COc1ccc(S(=O)(=O)c2cn(CC(=O)Nc3cc(C)ccc3C)c3ccccc3c2=O)cc1	·	-3%	-15%	·	39%	33%
O=C(Cn1ncc2c3ccccc3n(Cc3cccc(Cl)c3)c2c1=O)NCc1cccs1	·	-27%	-17%	·	?	25µM*
O=C(CCCCn1ccc(=O)[nH]c1=O)Nc1ccc(O)c(C(=O)O)c1	3%	-6%	-3%	-8	47%	·
N#CCC(=O)Nc1ccc(C(=O)OCC(=O)Nc2ccc3ccccc3c2)cc1	-25%	-18%	?	-51*	-6%	·
Cc1[nH][nH]c(=O)c1C(c1c(C)[nH][nH]c1=O)c1cn(Cc2ccc(Cl)c(Cl)c2)c2ccccc12	-33%[57.1 µM]	-2%	?	?	2.5µM*	1%
CSCC[C@H](NC(=O)[C@H](Cc1ccccc1)NC[C@@H](NC[C@@H](N)CS)C(C)C)C(=O)O	·	11%[60.1 µM]	·	·	·	·
COc1cccc(-n2ccn(CC(=O)c3ccc(F)cc3)c(=O)c2=O)c1	·	-11%	-12%	·	?	-20%
Cc1c(C(=O)N(Cc2ccccc2F)C2CCS(=O)(=O)C2)oc2ccccc12 (centres undefined)	·	?	-5%	·	-2%	-6%
CCn1c(CSc2nnc(-c3ccncc3)n2CCOC)nc2cc(C(=O)O)ccc21	?	-9%	?	-4	5%	?
O=C(NNc1cc(Br)c(O)c(Br)c1)c1ccccc1	-30%[57.1 µM]	?	5%	-91*	22µM*	-5%
Cc1ccc(/C=C2\SC(N3CCN(C(c4ccccc4)c4ccccc4)CC3)=NC2=O)o1	-24%	-8%	-1%	?	-12%	40µM*
C#CCOCCOCCOCCNc1nc(N2CCN(C(=O)CCCCCCCCCCNC(=O)[C@H](CCCCN)n3cc(C[C@@H](C)CC)nn3)CC2)nc(N2CCN(C(=O)CCCCCCCCCCNC(=O)[C@H](CCCN=C(N)N)n3cc(C[C@@H](C)CC)nn3)CC2)n1	32µM*	-9%	28µM*	-90*	-21%	·
Cc1ccc(S(=O)(=O)Cc2ccc(C(=O)N3CCN(c4cc(C)ccc4C)CC3)o2)cc1	-17%	-25%	-7%	·	?	40µM*
O=C(NNc1nc2c(F)cccc2s1)c1cc(=O)c2ccccc2o1	-19%[57.1 µM]	-18%	?	-51*	22µM*	?
COc1ccc2c(c1)c1c(c(=O)n(-c3ccccc3C)c(=O)n1CC(N)=O)n2C	·	1%	3%	·	-20%	6%
Cc1nn(Cc2ccc(Cl)c(Cl)c2)c(C)c1NC(=O)c1cc(-c2ccco2)on1	-10%	-24%	-4%	·	12%	45µM*
CC(=O)N1CCc2c(sc(NC(=O)CN3C(=O)CCC3=O)c2C(N)=O)C1	2%	-12%	-11%	-76*	?	11%
NNc1ccccc1C(F)(F)F	?	-3%	4%	3	69%	20µM*
O=C(N/N=C/c1ccc([N+](=O)[O-])o1)c1ccc2c(c1)OCO2	-14%	-21%	-7%	-8	?	40µM*
O=S(=O)(c1ccc(N=C2NN=C(c3cc(F)ccc3F)CS2)cc1)N1CCOCC1	-3%	1%	-18%	-51*	-1%	2%
CCN(C[C@H]1N[C@@](C)(C(=O)OC)[C@H]2C(=O)N(C)C(=O)[C@@H]12)C(=O)COc1ccccc1	7%	-10%	-16%	-1	?	·
SMILES	WRN helicase inh	Pol kappa inh	Pol eta inh	PI5P4K alpha inh	Pol iota inh	POLB inh
Cn1c(SCC(=O)N/N=C/c2ccc([N+](=O)[O-])s2)nnc1-c1ccc(Cl)cc1	-4%	-7%	-6%	-13	43%	8%
O=C(O)c1cc(=O)c2c(Cl)cc(Cl)cc2[nH]1	-2%	-9%[60.1 µM]	-2%[57.1 µM]	-59*	4%[58.9 µM]	15%[57.1 µM]
O=C(Cn1c(=O)ccc2cc(S(=O)(=O)N3CCCC3)ccc21)Nc1ccc(Cl)cc1	·	-6%[60.1 µM]	-13%	·	15%	-17%
Cc1cc(C)nc(SCC(=O)NN=C2CCCC2)n1	4%	5%	-10%	-50*	-14%	27%
Cc1ccc(S(=O)(=O)N2CCOCC2)cc1NC(=O)COC(=O)Cn1c(C)csc1=O	3%	-3%	-27%	7	16%	·
NC(=O)c1c(NC(=O)CN2C(=O)NC(Cc3ccccc3)C2=O)sc2c1CCC2 (centres undefined)	-10%[57.1 µM]	?	?	?	45µM*	?
COC(=O)C1(C(=O)OC)c2ncccc2N(S(=O)(=O)c2ccc(C)cc2)C1CC(=O)c1ccccc1 (centres undefined)	2%	·	·	6	·	·
O=C1c2ccccc2S(=O)(=O)c2cc(-c3nn[nH]n3)ccc21	-7%	·	-20%	-73*	·	·
CCCCn1c(=O)[nH]c2nc3cc(N)ccc3nc2c1=O	50µM*	-8%	-10%	-66*	1.3µM*	5.6µM*
COC1=C(OC)C(=O)C(CCCCCCCCCCO)=C(C)C1=O	·	-11%[60.1 µM]	·	·	·	-14%
COCCCN(Cc1cc(OC)c(OC)c(OC)c1)C(=S)Nc1cccc(SC)c1	-5%	·	-5%	9	·	·
COC(=O)c1ccc(Cn2c(O)c(N=NC(N)=S)c3ccccc32)o1	-4%[11.6 µM]	?	50µM*	-57*	32µM*	?
Cc1ccn2c(=O)c(C(=O)O)cnc2c1	7%	-10%	-10%	1	81%	-5%
CC1=C(C(=O)Nc2cccnc2)C(c2cccc(F)c2)n2nc(SCc3ccccc3)nc2N1 (centres undefined)	·	8%	-11%	·	12%	19%

Screening results from PubChem.
